# Rows were chosen to be rich in hits. Some 7.5% of all compounds tested hit in one or more screens of this group.
# NPC1 promoter act = activators of NPC1 promoter; Huh7 NPC1 promoter luciferase reporter, 24 h; Potency, µM (series often up to 9.22 µM), for inactives: at the highest dose activation, hits mostly activators; hit rate 2.4% among 320,000; further: % of control where 0% means no effect; nearly all actives have a fitted effect of over 60% in size
#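 Luminescence read-out of NPC1 promoter-driven luciferase in stably transfected Huh7 cells; compounds delivered in DMSO and left 24 h at 37C, 5% CO2, qHTS titration format.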
# ELG1 genotoxic = inducers of genotoxicity in HEK293T ELG1-luciferase cells | HEK293T ELG1-luciferase reporter, luminescence, 16 h | Potency, µM (highest dose often 46 µM), without a hit: top-dose activity change, positive = activation, usual class: activators | hit rate 1.3% among 330,000 | AID 504466; further: % of control where 0% means no effect; nearly all actives have a fitted effect of over 60% in size
#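 Reporter readout depends on ELG1 protein level, which increases with genetic stress. After 16 hr compound exposure at 37 °C, luciferase activity was quantified using ONE-Glo.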
# FLuc counter = inhibits or activates purified firefly luciferase, miR-21 counter-screen; purified FLuc, Km substrates, luminescence inhibition; Potency, µM (top dose mostly 57.5 µM), for the others: top-dose activity change, negative = inhibition, most hits filed as inhibitors; hit rate 6.9% among 360,000;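 further: plate controls were vehicle for no effect and reference inhibitor for full effect; nearly all actives have a fitted effect of over 55% in size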
# Target sequence (P08659 whole entry, looked up): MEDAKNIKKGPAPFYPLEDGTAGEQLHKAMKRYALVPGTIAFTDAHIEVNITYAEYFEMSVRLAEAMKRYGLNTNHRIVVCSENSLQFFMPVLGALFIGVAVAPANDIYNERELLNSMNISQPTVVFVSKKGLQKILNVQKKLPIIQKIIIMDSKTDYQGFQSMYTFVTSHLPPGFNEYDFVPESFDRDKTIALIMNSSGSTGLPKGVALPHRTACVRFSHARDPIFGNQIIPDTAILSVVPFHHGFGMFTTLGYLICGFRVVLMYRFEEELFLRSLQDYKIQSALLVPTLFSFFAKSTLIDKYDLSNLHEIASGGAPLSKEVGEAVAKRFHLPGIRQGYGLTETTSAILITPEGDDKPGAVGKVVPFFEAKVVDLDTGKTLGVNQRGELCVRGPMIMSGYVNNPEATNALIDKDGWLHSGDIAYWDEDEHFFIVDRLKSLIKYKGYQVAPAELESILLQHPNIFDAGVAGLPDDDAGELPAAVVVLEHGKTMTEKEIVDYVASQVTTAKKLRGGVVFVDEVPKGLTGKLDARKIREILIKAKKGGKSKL
#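 Biochemical qHTS of compounds, final roughly 60 µM downward over six points, against 10 nM purified firefly luciferase using Km concentrations of substrates (10 uM D-luciferin, 10 uM ATP) in Tris acetate pH 7.5 buffer; luminescence output.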
# Luc counter = Kinase-Glo luciferase inhibition (counter-screen) | Q27757 | Kinase-Glo luciferase, ATP luminescence, 8 min | Potency, µM (doses to about 38.3 µM), without a hit: at the highest dose activity change, negative = inhibition, hits mostly inhibitors | hit rate 0.28% among 200,000; further: on the % scale 0 is the no-effect control and ±100 the full control effect; nearly all actives have a fitted effect of over 60% in size
#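 Compounds were added to a substrate mix at pH 7.2 (50 mM imidazole, 10 uM ATP, within the enzyme's linear range), followed by Kinase-Glo detection reagent; luminescence was measured after 8 minutes at ambient temperature.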
# Rab9 prom act = Rab9 promoter activation | hit rate 2.8% among 320,000 | Potency, µM (top dose mostly 9.22 µM), inactives show at the top dose activation, negative = inhibition, usual class: activators | AID 485297 | Huh7 Rab9 promoter-luciferase reporter, luminescence, 24 h; further: % of control where 0% means no effect; nearly all actives have a fitted effect of over 60% in size
#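 Huh7 reporter line, Rab9 promoter upstream of luciferase. Compound exposure 24 h at 37 °C in reduced-serum medium with 10% FBS. Read-out: luminescence.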
# SMN2 splice up = SMN2 splice variant enhancement; Potency, µM (doses to about 46.1 µM), for inactives: top-dose activity change, positive = activation, hits mostly activators; HEK293 SMN2-luciferase splicing reporter, luminescence, 30-36 h; hit rate 2.8% among 210,000; AID 1458; further: % of control where 0% means no effect; nearly all actives have a fitted effect of over 55% in size
#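 qHTS luciferase splicing reporter: luminescence rises when SMN2 exon 7 is included in transfected HEK293 cells. Compound exposure lasted 30-36 h at 37C, with 4.5 mM final sodium butyrate as control, followed by a ONE-Glo read.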
# Starred values were filed as active, the others as inactive; ? = inconclusive; / = no result shown. The call rests on the fitted dose curve; in most records, active means well fitted curve in the direction sought with a large enough effect; inconclusive means small, poorly fitted or top-dose-only effect, or another doubt; inactive means no such curve, though single readings can be large; an effect the other way counts as inactive or inconclusive. Potency means the concentration at half of the fitted maximal effect.
SMILES,NPC1 promoter act,ELG1 genotoxic,FLuc counter,Luc counter,Rab9 prom act,SMN2 splice up
COc1ccc2oc(-c3ccccc3)c(C(=O)O)c2c1,-1%,5%,-5%,/,-4%,/
COc1cc2c(cc1C(F)(F)F)N(C(=O)Nc1cc(F)cc(-c3cccnc3)c1)CC2,/,/,/,-4%,/,-18%
COc1ccc(NC(=O)CSc2nnc(-c3ccc(C)cc3)o2)cc1,/,/,0%,/,/,/
CCCCCCn1c(/C=C/c2ccccc2)nc2ccccc21,/,/,3µM*,/,/,-82%
CC(=O)N1CCN(c2ncnc3ccccc23)CC1,2%,-14%,5%,/,6%,/
COc1ccc(Cl)cc1NC(=O)[C@H]1O[C@@H]2OC(C)(C)O[C@@H]2[C@H]2OC(C)(C)O[C@H]21,/,/,-4%,/,/,14%
CC(C)(C)SCCNC(=O)/C=C/c1ccc(F)cc1,22%,18%,?,-2%,24%,?
COc1ccc(OC)c(-c2nnc3n(Cc4ccc(C)cc4)c(=O)c4ccccc4n23)c1,/,/,5%,/,/,/
O=C(Nc1ccccc1C(=O)N/N=C/c1ccc(F)cc1)c1ccccc1Br,7%,-1%,6µM*,-19%,7%,-5%
COC(=O)Cc1ccc(NC(=O)C(c2ccccc2)c2ccccc2)cc1,-1%,0%,2%,1%,1%,0%
Cc1cc(C(=O)COC(=O)c2ccc(Br)o2)c(C)n1C,-3%,?,8.5µM*,-7%,26%,1%
Cc1ccc2c3c(cccc13)-c1ccccc1C2=O,0%,0%,19µM*,2%,-4%,?
O=C(CSC(=S)N1CCCCC1)c1ccccc1,0.5µM*,0.65µM*,1.2µM*,-29%,0.32µM*,0.56µM*
Nc1ccc(-c2cc(-c3cccc(N)c3)nc(-c3ccccc3)n2)cc1,-1%,-2%,0%,1%,-7%,-9%
Cc1nc(-c2ccc(NC(=O)c3ccco3)cc2)cs1,?,0.21µM*,0.067µM*,/,?,/
CCN(/C=N/c1sc2c(c1C#N)CCCCC2)CC,2.5µM*,?,4.8µM*,-3%,3.2µM*,11µM*
O=C(O)c1csc(N/N=C/c2ccc(Br)cc2)n1,25%,7%,5.4µM*,4%,30%,-5%
CCOC(=O)c1cccc(NC(=O)c2cnccn2)c1,2.8µM*,?,-16%,-2%,?,?
CC(C)(C)n1cnc2cc(NCc3ccccc3Cl)ccc21,/,/,13µM*,/,/,29%
Cc1cc(C(=O)Nc2ccc(C(=O)O)cc2)c(C)o1,1%,1%,?,/,0%,/
Cc1ccccc1C(=O)Nc1ccc(Br)cn1,?,9.2µM*,11µM*,/,3.5µM*,/
Cc1c(NS(C)(=O)=O)cccc1-c1nc2cccnc2s1,?,-7%,17µM*,/,?,/
COc1ccc(Cn2c(O)c(C=Nc3ccc(OC)cc3)c3ccccc3c2=O)cc1,-8%,1%,-2%,-3%,-1%,22%
CCOc1ccccc1NC(=O)Cn1ncc2c(=O)oc3ccc(C)cc3c21,/,/,1%,/,/,-12%
CCc1nnc(NC(=O)c2ccc(-c3ccccc3Cl)o2)s1,30%,21µM*,?,-11%,?,5%
SMILES,NPC1 promoter act,ELG1 genotoxic,FLuc counter,Luc counter,Rab9 prom act,SMN2 splice up
Cc1c(C(=O)N2C[C@@H](C)O[C@@H](C)C2)oc2c(F)cccc12,?,?,15µM*,/,?,/
O=C(Nc1nnc(-c2ccncc2)o1)c1cccc(N2C(=O)CCC2=O)c1,-2%,1%,-19%,2%,0%,-14%
CC(C)c1ccc(OC(=O)c2cc(-c3ccc4c(c3)OCCO4)on2)cc1,/,/,-19%,/,/,/
O=c1c2c3c(sc2ncn1/N=C/c1ccncc1)CCCC3,0%,-2%,?,-2%,0%,4%
Cc1ccc(C(=O)Nc2ncc(Cc3ccc(F)cc3)s2)o1,2.5µM*,?,2.7µM*,-9%,2.8µM*,11µM*
COC(=O)CCc1sc(Nc2ccccc2)nc1-c1ccc(OC)cc1,15%,?,24µM*,2%,25%,?
C/C(=N\Nc1cccc2cccnc12)c1ccc[nH]1,?,4%,1.1µM*,-17%,1.4µM*,11µM*
CCn1c(COc2ccccc2OC)nc2ccccc21,5%,9%,17µM*,/,4%,/
COc1ccccc1/C=C/C(=O)Nc1ccc2c(c1)OCCO2,?,?,0.85µM*,-5%,0.71µM*,2.8µM*
Cc1ccc(CNC(=O)CN(c2cc(C)cc(C)c2)S(=O)(=O)c2c(C)noc2C)cc1,/,/,0%,/,/,16%
Clc1ccc(-c2ccc(C=Nc3ccc(N4CCOCC4)cc3)o2)c(Cl)c1,1%,2%,-20%,1%,0%,-23%
Cc1ccc(NC(=O)Cn2c(=O)n(CCCCC(=O)NCc3ccccc3Cl)c(=O)c3ccccc32)cc1C,/,/,1%,/,/,0%
O=C(O)c1ccc(N=N/C(=N\Nc2ccc(C(=O)O)cc2)c2ccccc2)cc1,?,12%,17µM*,/,?,/
O=C(N/N=C/c1ccccc1O)c1cccc(C(F)(F)F)c1,-25%,?,?,1%,-26%,-103%
Cc1ccc(CN(Cc2ccco2)C(=O)c2ccccc2Br)o1,/,/,-17%,/,/,-7%
CCN(CC)c1ccc(C=Nc2ccc(C)cc2C)c(O)c1,28%,9%,3.4µM*,2%,?,/
CC(C)Oc1ccc(C(=O)NCCc2csc(-c3cccc(F)c3)n2)cc1,/,/,24µM*,/,/,/
COc1cc(OC)c(C(=O)Nc2cccc(C(C)=O)c2)cc1OC,18%,?,13µM*,-8%,?,-12%
O=C(Nc1cc(Cl)ccc1N1CCOCC1)c1ccco1,-2%,1%,2%,/,0%,/
CC(C)c1ccc(NC(=O)C2CCCN(S(=O)(=O)c3ccc(Br)s3)C2)cc1 (stereo unspecified),/,/,1%,/,/,-17%
O=C(CCCn1ccc2cc(S(=O)(=O)N3CCCC3)ccc21)NCc1ccc(Cl)cc1,/,/,-18%,/,/,/
N/C(=N\OC(=O)c1ccc(Cl)cc1Cl)c1ccc(Cl)cc1,1.4µM*,?,0.54µM*,-7%,1.6µM*,22%
COc1ccc(-c2cc(CCCC(=O)NCc3ccccn3)no2)cc1,13%,10%,8.5µM*,1%,12%,-34%
CN1C=CC=C/C1=C1/N=C(c2ccccc2)OC1=O,?,3%,?,1%,3.2µM*,?
CCc1ccc(-n2c(C)cc(/C=N/NC(=O)c3ccncc3)c2C)cc1,4%,-11%,12µM*,-1%,-1%,-15%

# Screens deposited in PubChem by National Center for Advancing Translational Sciences (NCATS).
